For one test, the system named is 7G8. Put plainly: qHTS profiling for inhibitors of Plasmodium falciparum proliferation (AID 504749). Further: nearly all actives have a fitted effect of over 60% in size. Further: potency means the concentration at half of the fitted maximal effect. The settings on record: P. falciparum in erythrocytes, SYBR Green DNA, 72 h; series mostly up to 28.7 µM. A digest of the protocol:
(§1)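 SYBR Green fluorescence (ex 485 nm, em 535 nm) reports parasite DNA after 72 h compound exposure of infected red cells at 0.3% parasitemia, 2.5% hematocrit; signal normalized to 0.29 uM artemisinin and vehicle wells.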

The subject of a further test is AA1029. The description is as above. The settings on record: P. falciparum in erythrocytes, SYBR Green DNA, 72 h; series mostly up to 28.7 µM. Put shortly:
as §1

The next test relates to CP201. The description is as above. The settings on record: P. falciparum in erythrocytes, SYBR Green DNA, 72 h; series mostly up to 28.7 µM. Put shortly: as §1
A further test deals with CP203. Described as above. As to conditions: P. falciparum in erythrocytes, SYBR Green DNA, 72 h; series mostly up to 28.7 µM. Put shortly:
as §1

The next test has as its system CP211. The description is as above. As to conditions: P. falciparum in erythrocytes, SYBR Green DNA, 72 h; series mostly up to 28.7 µM. A digest of the protocol:
as §1

Another test relates to CP266. Described as above. The settings on record: P. falciparum in erythrocytes, SYBR Green DNA, 72 h; series mostly up to 28.7 µM. A digest of the protocol:
as §1

In another test the test system is CP269. The test is described as above. The settings on record: P. falciparum in erythrocytes, SYBR Green DNA, 72 h; series mostly up to 28.7 µM. A digest of the protocol:
as §1

The subject of another test is CP297. The description is as above. As to conditions: P. falciparum in erythrocytes, SYBR Green DNA, 72 h; series mostly up to 28.7 µM. A digest of the protocol:
as §1

The subject of the next test is CP305. The description is as above. As to conditions: P. falciparum in erythrocytes, SYBR Green DNA, 72 h; series mostly up to 28.7 µM. Put shortly:
as §1

The subject of the next test is DIV17. Described as above. The settings on record: P. falciparum in erythrocytes, SYBR Green DNA, 72 h; series mostly up to 28.7 µM. Put shortly: as §1
A further test deals with ECU. The test is described as above. The settings on record: P. falciparum in erythrocytes, SYBR Green DNA, 72 h; series mostly up to 28.7 µM. A digest of the protocol:
as §1

A further test has as its system ICS. The test is described as above. The settings on record: P. falciparum in erythrocytes, SYBR Green DNA, 72 h; series mostly up to 28.7 µM. A digest of the protocol:
as §1

The next test relates to JCK. The description is as above. As to conditions: P. falciparum in erythrocytes, SYBR Green DNA, 72 h; series mostly up to 28.7 µM. Put shortly: as §1
Test [1] is described as follows: S16 Schwann cell PMP22 intronic element firefly luciferase assay (AID 624032). Further: nearly all actives have a fitted effect of over 30% in size. Further: potency means the concentration at half of the fitted maximal effect.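 On activity change, negative = inhibition: plate controls were DMSO for no effect and PTC124 positive control mean for full effect.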 Put shortly: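 Rat S16 Schwann cells stably carrying firefly luciferase driven by a PMP22 intronic element, in 10% FBS, treated 24 h at 37 C. ONE-Glo luminescence normalized to PTC124 control and DMSO (0%); curves classed by r2, magnitude and activity.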
A further test deals with DIV14. The test can be described thus: qHTS profiling for inhibitors of Plasmodium falciparum proliferation (AID 504749). Further: nearly all actives have a fitted effect of over 60% in size. Further: potency means the concentration at half of the fitted maximal effect. As to conditions: P. falciparum in erythrocytes, SYBR Green DNA, 72 h; series mostly up to 28.7 µM. A digest of the protocol:
as §1

The test system of the next test is W2. The description is as above. As to conditions: P. falciparum in erythrocytes, SYBR Green DNA, 72 h; series mostly up to 28.7 µM. Put shortly:
as §1

In a further test the test system is CP215. Described as above. As to conditions: P. falciparum in erythrocytes, SYBR Green DNA, 72 h; series mostly up to 28.7 µM. A digest of the protocol: as §1
For a further test, the system named is HB3. The test is described as above. The settings on record: P. falciparum in erythrocytes, SYBR Green DNA, 72 h; series mostly up to 28.7 µM. Put shortly: as §1
For a further test, the system named is TAB109. Described as above. As to conditions: P. falciparum in erythrocytes, SYBR Green DNA, 72 h; series mostly up to 28.7 µM. A digest of the protocol: as §1
The target of test [2] is Ubiquitin carboxyl-terminal hydrolase 1 (Homo sapiens) (UniProt O94782). The test can be described thus: Inhibitors of USP1/UAF1: Pilot qHTS (AID 504865).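 Further: rhodamine fluorescence freed from ubiquitin-rhodamine substrate followed over time; top concentration of the series differs between compounds; on the % scale 0 is the no-effect control and ±100 the full control effect; nearly all actives have a fitted effect of over 35% in size.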 Put shortly: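 Deubiquitinase activity followed as kinetic rhodamine fluorescence release from 150 nM Ub-Rho. 1 nM USP1/UAF1 with compound, after 15 min room-temperature preincubation, in HEPES pH 7.8 buffer containing TCEP, EDTA, BSA and Tween-20.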
Ubiquitin carboxyl-terminal hydrolase 1 (Homo sapiens), sequence (O94782 whole entry, looked up): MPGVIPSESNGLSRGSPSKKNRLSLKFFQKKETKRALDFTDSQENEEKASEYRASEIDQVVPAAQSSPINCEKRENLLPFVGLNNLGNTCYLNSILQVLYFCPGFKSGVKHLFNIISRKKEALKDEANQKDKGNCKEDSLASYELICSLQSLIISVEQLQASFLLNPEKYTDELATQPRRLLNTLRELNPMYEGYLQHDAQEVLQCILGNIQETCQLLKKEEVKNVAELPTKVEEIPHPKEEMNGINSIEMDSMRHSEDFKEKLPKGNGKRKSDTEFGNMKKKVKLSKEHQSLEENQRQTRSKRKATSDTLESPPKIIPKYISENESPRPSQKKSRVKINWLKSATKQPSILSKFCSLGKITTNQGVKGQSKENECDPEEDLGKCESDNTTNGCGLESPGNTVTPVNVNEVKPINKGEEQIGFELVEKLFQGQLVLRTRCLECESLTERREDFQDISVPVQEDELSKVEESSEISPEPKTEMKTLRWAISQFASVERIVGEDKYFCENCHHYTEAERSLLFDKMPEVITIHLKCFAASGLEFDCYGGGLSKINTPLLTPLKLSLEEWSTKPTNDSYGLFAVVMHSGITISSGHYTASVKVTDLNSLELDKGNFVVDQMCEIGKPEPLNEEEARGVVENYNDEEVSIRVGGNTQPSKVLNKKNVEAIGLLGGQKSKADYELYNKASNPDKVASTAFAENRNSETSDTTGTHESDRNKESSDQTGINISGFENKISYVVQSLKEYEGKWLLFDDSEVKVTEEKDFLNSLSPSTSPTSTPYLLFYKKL

The structures appear in SMILES notation. Results filed as inconclusive are left out. Values without a mark were called inactive. Active and inactive are the calls of the source. The call rests on the fitted dose curve; in most records, active means well fitted curve in the direction sought with a large enough effect; inconclusive means small, poorly fitted or top-dose-only effect, or another doubt; inactive means no such curve, though single readings can be large; an effect the other way counts as inactive or inconclusive.

For the molecule `C=C1CC[C@H](O)C/C1=C/C=C1\CCC[C@]2(C)[C@@H]([C@H](C)CCCC(C)(C)O)CC[C@@H]12`, the Potency in the test with 7G8 is 10 µM (active); in the test on AA1029, 12.6 µM (active); in the test with CP297 it was 13.5 µM (active); with DIV17, 15.1 µM (active); with ECU, 12.6 µM (active); in the test on ICS it was 7.94 µM (active). For the same molecule, the Potency result in the test with CP201, with CP203, in the test with CP211, in the test with CP266, in the test on CP269 and in the test with CP305 was “inactive” each time. The Potency entry with JCK was “inactive”.
With `Cc1cc(O)c2c(c1)OC1(C)CCC3C(C)(C)CCCC34COC2C14` (configuration not stated), the Potency in test [1] is 28.7 µM (active); in the test with 7G8, 8.91 µM (active); in the test on AA1029, 10 µM (active); with DIV14 it was 8.49 µM (active); with DIV17 it was 15.1 µM (active); in the test with ICS it was 6.31 µM (active). Also, in the test on W2, the Potency was 8.49 µM (active). Also, in the test on CP201, the Potency entry is “inactive”.
As to `Cc1cnc(NC(=O)C2C(=O)c3ccccc3S(=O)(=O)N2C)s1` (configuration not stated), the Potency entry (in [1]; in the test on AA1029; in the test on CP201; in the test on CP203; in the test on CP211; in the test with CP215) was “inactive” in each case. Moreover, the Potency result in the test on CP269, in the test with CP297, in the test with CP305, in the test with DIV14, in the test on DIV17 and in the test on ECU was “inactive” throughout. Also, the Potency result with HB3, with ICS, in the test on JCK, with TAB109 and with W2 was “inactive” each time.
As to `CCCCC(=O)OC1CCC2C3CCc4cc(O)ccc4C3CC[C@]12C` (some centres not stated), the Potency result with AA1029, in the test on CP201, in the test with CP203, with CP211, in the test with CP215 and in the test with CP266 was “inactive” each time. Also, the Potency result in the test on CP269, in the test with CP305, in the test with ECU, in the test on HB3, in the test on JCK and in the test on TAB109 was “inactive” throughout.
As to `Oc1cc2cc(CCN3CCN(c4nsc5ccccc45)CC3)c(Cl)cc2[nH]1`, the Potency result (in test [1]; in the test with AA1029; in the test with CP201; in the test with CP203; in the test on CP211; with CP215) was “inactive” in each case. Besides, the Potency result in the test with CP266, in the test on CP269, in the test on CP297, in the test on CP305, in the test with ECU and with JCK was “inactive” in each case. The Potency in the test on 7G8 is 6.31 µM (active); in the test with DIV14, 6.75 µM (active); in the test on ICS it was 6.31 µM (active).
As to `C=C1N[C@]2(C(=O)COC(C)=O)[C@@H](C[C@H]3[C@@H]4CCC5=CC(=O)C=C[C@]5(C)[C@H]4[C@@H](O)C[C@@]32C)O1`, the Potency entry (in test [2]; in test [1]; in the test on CP266; in the test with CP297; with DIV14; with DIV17) was “inactive” in each case. Further, the Potency result in the test on ECU, in the test on HB3, in the test with JCK and with TAB109 was “inactive” each time. Also, the Potency in the test with W2 was 15.1 µM (active).
With `C[C@@H]1CC2[C@@H]3C[C@H](F)C4=CC(=O)C(Cl)=C[C@]4(C)[C@@]3(F)[C@H](O)C[C@]2(C)[C@@]1(O)C(=O)CO` (some centres not stated), the Potency entry (in test [1]; in the test on CP201; in the test on CP211; in the test with CP215; with CP266; in the test on CP269) was “inactive” in each case. The Potency result in the test on CP297, in the test with CP305, in the test with HB3 and in the test with JCK was “inactive” in each case. The Potency with 7G8 is 8.91 µM (active).
Take `CC1=C[C@@H](O)CC(C)(C)[C@@H]1/C=C/C(C)=C/C=C/C(C)=C/C=C/C=C(C)/C=C/C=C(C)/C=C/C1=C(C)C[C@H](O)CC1(C)C`: the Potency is 10 µM (active) with 7G8; 12 µM (active) in the test with DIV14; 11.2 µM (active) in the test with HB3; 5.01 µM (active) in the test on ICS; 6.75 µM (active) with W2. In addition, the Potency entry in the test on CP201, with CP203, in the test on CP211, with CP266, in the test on CP269 and in the test on CP305 was “inactive” in each case. In the test with TAB109, the Potency result was “inactive”.
As for `C=C1CC2C3C=C(C)C4=CC(=O)CCC4(C)C3CCC2(C)[C@@]1(OC(C)=O)C(C)=O` (some centres not stated), the Potency with 7G8 was 12.6 µM (active). Besides, the Potency result in the test with ECU, in the test with JCK and in the test on TAB109 was “inactive” each time.
With `CCOc1ccccc1O[C@@H](c1ccccc1)[C@@H]1CNCCO1`, the Potency result (in [2]; in test [1]; with CP201; in the test with CP211; in the test with CP215; in the test on CP266) was “inactive” each time. The Potency entry in the test on CP269, in the test on CP305 and in the test on HB3 was “inactive” each time. The Potency with 7G8 was 5.01 µM (active); with AA1029, 5.62 µM (active); in the test with DIV14, 1.69 µM (active); with DIV17, 1.9 µM (active); with ECU, 7.94 µM (active); in the test on ICS it was 5.01 µM (active). Besides, the Potency with W2 is 2.69 µM (active).
As to `CN(C)CC[C@@](O)(c1ccccc1)c1ccccc1Cl`, the Potency result in test [2] and in [1] was “inactive” each time. Also, the Potency is 3.55 µM (active) with 7G8; 4.47 µM (active) with AA1029; 12 µM (active) in the test with CP269; 5.36 µM (active) with CP297; 6.75 µM (active) in the test with DIV14; 6.75 µM (active) in the test with DIV17. Also, the Potency with ECU is 7.94 µM (active); with ICS it was 4.47 µM (active); with TAB109 it was 7.08 µM (active); in the test with W2 it was 1.2 µM (active).
Turning to `O=C(O)c1ccccc1-c1c2ccc(=O)cc-2oc2cc(O)ccc12`, the activity change, negative = inhibition in [2] was -94.3% [at 11.4 µM]. Further, the Potency entry (in test [1]; in the test on CP203; in the test with CP215; in the test on CP266; with CP269) was “inactive” in each case.
Turning to `O=C(O)C[CH2][Ge](=[O])[O][Ge](=[O])[CH2]CC(=O)O`, the Potency result (in [2]; in test [1]; in the test with 7G8; in the test on AA1029; with CP201; in the test on CP203) was “inactive” in each case. Besides, the Potency result in the test with CP211, with CP215, in the test on CP266, with CP269, with CP297 and in the test with CP305 was “inactive” in each case. Further, the Potency entry in the test with DIV14, in the test with DIV17, with ECU, in the test with HB3, in the test with ICS and in the test on JCK was “inactive” in each case. Also, the Potency entry with TAB109 and in the test with W2 was “inactive” each time.
